system: Toxoplasma gondii RH 2F1 tachyzoites (intracellular in HFF); experiment: parasite survival relative to DMSO control; higher = less antiparasitic activity, active = 20 or less; settings: 1 µM; 72 h
Summary of the method: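 Intracellular Toxoplasma gondii RH-2F1 tachyzoites, which express β-galactosidase, were grown in HFF cells (5 × 10^3 cells/well, 96-well plates) infected with 5 × 10^3 parasites in D2 medium for 3 h, then treated with compound at 1 μM for 72 h at 37°C in 5% CO2. Cells were lysed for 15 min, then CPRG was added and absorbance read at 570 nm after 30 min. Survival is the signal as a percentage of DMSO-treated infected controls, from 2 or more biological replicates.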

**Q.** How did the parasite survival turn out when `Nc1cc(-c2nc3ccccc3[nH]2)n[nH]c1=O` was run?
**A.** 43% (inactive)

**Q.** With `CC(Oc1ccc(Cl)cc1Cl)C(=O)NCc1ccc2c(c1)OCO2` (stereo not given) as the compound, how does the parasite survival read?
**A.** 31.2% (inactive)

**Q.** With `CC(C)(C)NC(=O)[C@@H]1C[C@@H]2CCCC[C@@H]2CN1C[C@@H](O)[C@H](Cc1ccccc1)NC(=O)[C@H](CC(N)=O)NC(=O)c1ccc2ccccc2n1` as the compound, how does the parasite survival read?
**A.** 39% (inactive)

**Q.** For `O=C(NC12CC3CC(CC(C3)C1)C2)c1cc2ccccc2[nH]1`, which parasite survival is on record?
**A.** 14.7% (active)

**Q.** With `CC[C@@H](CO)NCCN[C@@H](CC)CO` as the compound, how does the parasite survival read?
**A.** 55.4% (inactive)

**Q.** With `NC[C@H]1OB(O)c2c(OCCCO)cccc21` as the compound, how does the parasite survival read?
**A.** 54.2% (inactive)

**Q.** How did the parasite survival turn out when `COc1ccc(SCC(=O)N2c3ccccc3Sc3ccccc32)cc1` was run?
**A.** 47.4% (inactive)

**Q.** For `CO/N=C(\C(=O)N[C@@H]1C(=O)N2C(C(=O)OCOC(=O)C(C)(C)C)=C(/C=C\c3scnc3C)CS[C@H]12)c1csc(N)n1`, which parasite survival is on record?
**A.** 54.4% (inactive)

**Q.** Which parasite survival does the source give for `OB1OCc2c1ccc(Cl)c2F` here?
**A.** 77.1% (inactive)

**Q.** For `O=C1[C@H](CC[C@H](O)c2ccc(F)cc2)[C@@H](c2ccc(O)cc2)N1c1ccc(F)cc1`, which parasite survival is on record?
**A.** 91.5% (inactive)

**Q.** Which parasite survival does the source give for `Cc1cc(C)n(O)c(=O)c1` here?
**A.** 49.3% (inactive)

**Q.** For `Cc1c[nH]c(=O)nc1NCc1ccccc1`, which parasite survival is on record?
**A.** 49.9% (inactive)

**Q.** How did the parasite survival turn out when `CCc1oc2ccccc2c1C(=O)c1ccc(O)cc1` was run?
**A.** 29.1% (inactive)

**Q.** For `CC[N+]1(C/C2=C/CCCCCC2)CCC(NC(=O)C2c3cc(Cl)ccc3Oc3ccc(Cl)cc32)CC1` (stereo not given), which parasite survival is on record?
**A.** 59.8% (inactive)

**Q.** `CCCCc1ccc(S(=O)(=O)Nc2cc(C)on2)cc1` was tested. Which parasite survival did it give?
**A.** 39.1% (inactive)
